This passage reports outcome and AC50 results from PubChem BioAssay (EPA / NIEHS).

A short description of assay [1]: BSK_KF3CT_SRB: Viability Assessment in the BioMAP Diversity Plus: KF3CT Assay (AID 2283069).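 Also: total protein by sulforhodamine B staining as a cytotoxicity measure; read 24 h after compound addition; fitted for both signal gain and loss against DMSO baseline.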 As to conditions: primary human keratinocytes with fibroblasts. The essentials: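 Keratinocytes co-cultured with foreskin fibroblasts (human primary); chemical added, 24 h; fix 10% TCA, stain 0.1% SRB, A560. Bidirectional fit vs DMSO.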
Read-out in assay [2]: Interleukin-1 alpha (IL1a), IL1A (gene 3552)
Kind of assay: BSK_KF3CT_IL1a: BioMAP Diversity Plus: KF3CT Assay for Interleukin-1 alpha (IL1a) Biomarker Activity (AID 2283070). As to conditions: primary human keratinocytes with fibroblasts; actives raise or lower the signal. The essentials:
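Chemicals were dosed onto co-cultured human keratinocytes and foreskin fibroblasts, IL-1a was quantified by ELISA at 24 h, and activity was fitted in both directions relative to DMSO controls.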

Read-out in assay [3]: TIMP metallopeptidase inhibitor 2 (TIMP2), TIMP2 (gene 7077)
Briefly: BSK_KF3CT_TIMP2: BioMAP Diversity Plus: KF3CT Assay for TIMP metallopeptidase inhibitor 2 (TIMP2) Biomarker Activity (AID 2283071). As to conditions: primary human keratinocytes with fibroblasts; actives raise or lower the signal. The essentials:
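Human primary keratinocyte/foreskin fibroblast co-culture dosed with chemical and sampled at 24 h. TIMP-2 levels quantified by ELISA; bidirectional fitting against DMSO negative control as baseline.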

Read-out in assay [4]: Transforming growth factor beta 1 (TGFb1), TGFB1 (gene 7040)
Briefly: BSK_KF3CT_TGFb1: BioMAP Diversity Plus: KF3CT Assay for Transforming growth factor beta 1 (TGFb1) Biomarker Activity (AID 2283072). The note with it: primary human keratinocytes with fibroblasts; actives raise or lower the signal. Summed up:
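Human keratinocyte plus foreskin fibroblast primary co-culture, dosed with chemical for 24 h. TGF-b1 quantified by ELISA. Activity fitted bidirectionally against DMSO negative control as baseline.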

Read-out in assay [5]: C-C motif chemokine 2 (Homo sapiens) (UniProt P13500)
Kind of assay: BSK_KF3CT_MCP1: BioMAP Diversity Plus: KF3CT Assay for Monocyte Chemoattractant Protein 1 (MCP1/CCL2) Biomarker Activity (AID 2283073). The note with it: primary human keratinocytes with fibroblasts; actives raise or lower the signal. The essentials: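 ELISA read-out of MCP-1, 24 h post-dose, in primary human skin keratinocytes co-cultured with fibroblasts. Parallel SRB staining monitors cytotoxicity; changes fitted both directions relative to DMSO.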

Read-out in assay [6]: Matrix Metallopeptidase 9 (MMP9), MMP9 (gene 4318)
Kind of assay: BSK_KF3CT_MMP9: BioMAP Diversity Plus: KF3CT Assay for Matrix Metallopeptidase 9 (MMP9) Biomarker Activity (AID 2283074).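 As to AC50: MMP9 protein level quantified by ELISA in the co-culture.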 As to conditions: primary human keratinocytes with fibroblasts; actives raise or lower the signal. The essentials:
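Human keratinocyte/foreskin fibroblast co-culture; compound added; 24 h; MMP-9 by ELISA; bidirectional fit vs DMSO baseline.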

Read-out in assay [7]: urokinase plasminogen activator (uPA), PLAU (gene 5328)
Briefly: BSK_KF3CT_uPA: BioMAP Diversity Plus: KF3CT Assay for urokinase plasminogen activator (uPA) Biomarker Activity (AID 2283075). As to conditions: primary human keratinocytes with fibroblasts; actives raise or lower the signal. Summed up: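 ELISA readout of uPA, analyzed for signal gain or loss relative to DMSO, from a human primary keratinocyte–foreskin fibroblast co-culture measured 24 h after chemical treatment.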

Read-out in the next assay: CD40, CD40 (gene 958)
Briefly: BSK_LPS_CD40: BioMAP Diversity Plus: LPS Assay for CD40 Biomarker Activity (AID 2283076). The note with it: primary human HUVEC with PBMC; actives raise or lower the signal. Summed up:
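In the LPS system of human endothelial cells with peripheral blood mononuclear cells, CD40 levels were read by ELISA 24 h post-treatment. Signal changes in either direction were fitted against the DMSO baseline, with parallel SRB protein staining.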

Read-out in assay [8]: E-selectin (Homo sapiens) (UniProt P16581)
Briefly: BSK_LPS_Eselectin: BioMAP Diversity Plus: LPS Assay for Eselectin Biomarker Activity (AID 2283077). The note with it: primary human HUVEC with PBMC; actives raise or lower the signal. The essentials:
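E-selectin ELISA on LPS-stimulated endothelial cell/PBMC co-cultures, read 24 h post-treatment; gains and losses fitted against DMSO. Parallel SRB staining (0.1% SRB after 10% TCA fixation, 560 nm) flags overt cytotoxicity.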

Read-out in assay [9]: Interleukin-8 (IL8), CXCL8 (gene 3576)
Kind of assay: BSK_LPS_IL8: BioMAP Diversity Plus: LPS Assay for Interleukin-8 (IL8) Biomarker Activity (AID 2283078). As to conditions: primary human HUVEC with PBMC; actives raise or lower the signal. Summed up:
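ELISA read-out of IL-8 after 24 h chemical treatment of LPS-activated endothelial/PBMC human primary co-cultures. Changes either up or down relative to DMSO; overt cytotoxicity checked by sulforhodamine B staining in parallel wells.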

SMILES strings stand for the structures. Some structures have more than one record in an assay (separate samples or runs), and their calls can disagree. Active and inactive are the calls of the source. The calls were made as follows: active = hit-call score of the fitted dose curve at least 0.9, where 1 is the maximum; inactive = score below 0.9.

E-selectin (Homo sapiens), sequence (P16581 whole entry, looked up): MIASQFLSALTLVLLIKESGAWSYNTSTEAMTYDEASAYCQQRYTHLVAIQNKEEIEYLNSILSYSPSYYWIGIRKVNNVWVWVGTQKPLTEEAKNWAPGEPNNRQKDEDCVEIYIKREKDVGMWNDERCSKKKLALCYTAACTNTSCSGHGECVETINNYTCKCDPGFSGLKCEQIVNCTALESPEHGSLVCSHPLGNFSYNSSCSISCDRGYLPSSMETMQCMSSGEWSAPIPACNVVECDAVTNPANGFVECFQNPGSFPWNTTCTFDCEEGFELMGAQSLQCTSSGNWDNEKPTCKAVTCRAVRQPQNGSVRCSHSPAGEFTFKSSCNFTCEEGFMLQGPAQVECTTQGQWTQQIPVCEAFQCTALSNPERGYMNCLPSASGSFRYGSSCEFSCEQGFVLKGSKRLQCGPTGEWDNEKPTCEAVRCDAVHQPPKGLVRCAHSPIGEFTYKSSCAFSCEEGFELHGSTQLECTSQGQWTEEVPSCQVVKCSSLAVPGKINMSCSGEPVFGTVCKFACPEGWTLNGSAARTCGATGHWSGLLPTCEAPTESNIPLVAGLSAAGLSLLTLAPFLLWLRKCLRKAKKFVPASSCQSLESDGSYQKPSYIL

In general, AC50 refers to the concentration giving half of the maximal activity seen. With `CCCCC(CC)CN1C(=O)C2C3C=CC(C3)C2C1=O` (stereo unspecified), the outcome in assay [1], in assay [2], in assay [3], in assay [4], in [5] and in assay [6] was inactive. In addition, the result in assay [7] and in [8] was inactive. Also, in the assay with CD40, CD40 (gene 958), the concentration at half-maximal activity (AC50) was 11.6 µM (active).

Turning to `C=CCOC(Cn1ccnc1)c1ccc(Cl)cc1Cl` (stereo unspecified), the result in assay [1], in [2], in assay [3], in assay [4], in assay [5] and in assay [6] was inactive. The result in assay [8] was inactive. Also, in the assay with CD40, CD40 (gene 958), the AC50 was 22.2 µM (active).

Take `CCCCOC(=O)[C@@H](C)Oc1ccc(Oc2ccc(C(F)(F)F)cn2)cc1`: the outcome in assay [1], in assay [2], in assay [3], in [4], in assay [5] and in [7] was inactive. Further, the outcome with CD40, CD40 (gene 958) was “inactive”; in assay [8], “inactive”.

Consider `COCCO`, for which the outcome in [1] is “inactive”; in assay [2], “inactive”; in [3] it was “inactive”; in assay [4] it was “inactive”; in the assay with CD40, CD40 (gene 958) it was “inactive”; in assay [8], “inactive”. Further, in [9], the result was inactive. In assay [2], the AC50 is 0.8 µM (active).

With `CCOC(=O)C(C)Oc1ccc(Oc2cnc3cc(Cl)ccc3n2)cc1` (stereo unspecified), the outcome in [1], in [2], in [3], in assay [4], in assay [5] and in [7] was inactive. In addition, the outcome was “inactive” with CD40, CD40 (gene 958) and “inactive” in [8].

As for `COC(=O)c1ccccc1C(=O)O`, the outcome in assay [1] is “inactive”; in assay [2], “inactive”; in assay [3], “inactive”; in [4], “inactive”; in assay [6], “inactive”; with CD40, CD40 (gene 958) it was “inactive”. Besides, the outcome in [8] was inactive. Moreover, in [5], the AC50 was 0.726 µM (active).

For `OB(O)O`, the outcome in assay [1], in assay [2], in [3], in assay [4], in assay [5] and in assay [6] was inactive. The outcome is “inactive” in the assay with CD40, CD40 (gene 958); “inactive” in assay [8]; “inactive” in assay [9].

Regarding `Cc1nn(C)c(Oc2ccccc2)c1C=NOCc1ccc(C(=O)OC(C)(C)C)cc1`, the result in assay [1], in assay [2], in assay [3], in assay [4] and in assay [8] was inactive. The AC50 in assay [5] was 12.7 µM (active); in assay [6], 11.8 µM (active).

`CCSC(=O)N(CC(C)C)CC(C)C`: the result in assay [1], in [2], in [3], in assay [4], in assay [5] and in [6] was inactive. The outcome in assay [7] is “inactive”; in the assay with CD40, CD40 (gene 958), “inactive”; in assay [8], “inactive”.

Take `CCCN(CCC)C(=O)SCC`: the result in assay [1], in [2], in [3], in assay [4], in assay [5] and in [6] was inactive. Further, the outcome with CD40, CD40 (gene 958) was “inactive”; in [8], “inactive”.

Consider `CCCCCCC(C)OC(=O)COc1nc(F)c(Cl)c(N)c1Cl` (stereo unspecified), for which the AC50 in assay [1] is 30.4 µM (active); in assay [2], 33.3 µM (active); in assay [3], 31.6 µM (active); in assay [4] it was 31.3 µM (active); in assay [7], 20 µM (active); with CD40, CD40 (gene 958), 29.9 µM (active). In addition, the AC50 in [8] is 30.7 µM (active); in assay [9], 36.8 µM (active). The outcome in [5] was inactive.

For `CC1(C)C(C=C(Cl)Cl)C1C(=O)OCc1cccc(Oc2ccccc2)c1` (stereo unspecified), the outcome in assay [1], in [2], in assay [3], in [4], in assay [5] and in assay [6] was inactive. Besides, the outcome is “inactive” in [7]; “inactive” with CD40, CD40 (gene 958); “inactive” in assay [8].

Regarding `O=C(O)c1ccccc1`, the outcome in assay [1], in [2], in assay [3], in [4], in assay [5] and in assay [6] was inactive. Also, the outcome in the assay with CD40, CD40 (gene 958) was “inactive”; in assay [8], “inactive”.

Take `CCC(C)OC(=O)N1CCCCC1CCO` (stereo unspecified): the result in [1], in assay [2], in assay [3], in assay [4], in assay [5] and in assay [7] was inactive. In addition, the outcome was “inactive” with CD40, CD40 (gene 958) and “inactive” in assay [8].
